Test results taken from PubChem BioAssay AID2576 (National Center for Advancing Translational Sciences (NCATS), 2010).
Inconclusive results are not listed. A number with no mark means an inactive call. The source made the active and inactive calls. Calls follow the shape of the dose curve; as a rule, active = well fitted activation curve with a large enough effect; inconclusive = small, poorly fitted or top-dose-only effect, or effect the other way; inactive = flat fitted curve, though single readings scatter.

These molecules were tested against Pyruvate kinase PKM (Homo sapiens) (UniProt P14618) (assay: Secondary LDH Assay for Activators of Human Pyruvate Kinase M2 isoform: for Probe SAR). Conditions: purified hPK-M2, LDH-coupled NADH fluorescence kinetic; series mostly up to 58.4 µM; activation: at the top concentration.
Sequence of Pyruvate kinase PKM (Homo sapiens) (P14618 whole entry, looked up, canonical isoform): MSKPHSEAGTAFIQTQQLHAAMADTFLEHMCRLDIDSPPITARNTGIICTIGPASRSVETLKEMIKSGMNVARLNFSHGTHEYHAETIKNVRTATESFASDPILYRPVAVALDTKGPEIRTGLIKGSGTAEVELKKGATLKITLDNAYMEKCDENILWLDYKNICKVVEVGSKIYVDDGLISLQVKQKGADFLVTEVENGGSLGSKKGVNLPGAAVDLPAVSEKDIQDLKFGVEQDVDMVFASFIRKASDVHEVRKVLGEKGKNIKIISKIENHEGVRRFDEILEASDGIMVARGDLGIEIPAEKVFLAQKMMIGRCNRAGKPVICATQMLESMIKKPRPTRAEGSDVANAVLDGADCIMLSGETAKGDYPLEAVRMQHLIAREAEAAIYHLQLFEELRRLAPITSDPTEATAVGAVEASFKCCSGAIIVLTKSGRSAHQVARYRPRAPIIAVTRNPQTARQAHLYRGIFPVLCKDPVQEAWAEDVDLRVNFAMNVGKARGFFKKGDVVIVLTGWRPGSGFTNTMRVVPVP
Excerpt: NIH Chemical Genomics Center [NCGC] Matthew G. Vander Heiden, M.D., Ph.D. [Harvard Medical School, 77 Avenue Louis Pasteur, Boston, MA 02115] NCGC Assay Overview: Human pyruvate kinase muscle 2 (hPK-M2)enzyme was supplied as a highly purified (>95% pure) preparation from Harvard Medical School and a secondary assay was used to evaluate compounds. This assay couples the formation of pyruvate from hPK-M2 using lactate dehydrogenase (LDH) and NADH. The depletion of NADH is followed in a fluorescent-based kinetic assay that follows the formation of pyruvate to lactate, as catalyzed LDH (described by Hannaert et al., 2002)1 Pyruvate kinase substrates, PEP and ADP, were present in the assay at 0.1 mM and 4 mM respectively. In this kinetic assay initial rates were determined by following the fluorescence of NADH depletion.
NCGC Assay Protocol Summary: Three uL of substrate mix (final concentration, 50 mM Tris-Cl pH 8.0, 200 mM KCl, 15 mM MgCl2, 0.1 mM PEP, 4.0 mM ADP, and 0.2 mM NADH) was dispensed into black-solid 1536 well plates. 23 nL of compounds were delivered by a pin tool and 1 uL of enzyme mix (final concentrations, 10 nM hPK-M2 and 1 uM of LDH) was added. Plates were immediately placed in ViewLux (Perkin Elmer) and NADH fluorescence was determined at 30 second exposure intervals for between 3 and 6 minutes. Data were normalized to the uninhibited and EC100 activation using known activators such as fructose-bis-phosphate.
With O=C1c2ccccc2C(=O)N1c1cccc2ccncc12 the “activation” value was -6.87%. In the case of COc1cccc(Cn2ncc3c4sc(SC)cc4n(C)c3c2=O)c1, the Potency is reported as 206 nM (active). With Cc1ccc(NS(=O)(=O)c2ccc(Cl)cc2)cc1C the “activation” value was 20%. CSc1cc2c(s1)c1cnn(Cc3cccc(O)c3)c(=O)c1n2C was tested, and the Potency was 206 nM (active). Cc1ccc(NS(=O)(=O)c2cc3c(cc2-c2ccccc2)NC(=O)CO3)cc1C was tested, and the “activation” value was 5.95%. In the case of Cc1ccc(NS(=O)(=O)c2ccc3c(c2)CCC(=O)N3)cc1C, the Potency is reported as 146 nM (active). In the case of Cc1ccc(-c2nc3cnccn3c2Nc2ccc(C(C)C)cc2)o1, the “activation” value is reported as 8.88%. In the case of COc1cc(F)c(S(=O)(=O)N2CCCN(S(=O)(=O)c3cccc(N)c3)CC2)c(F)c1, the Potency is reported as 1830 nM (active). In the case of O=S1(=O)N=C(Oc2ccc(Cl)cc2)c2ccccc21, the “activation” value is reported as -1.7%. In the case of Cc1ccccc1Nc1c(-c2ccc(Cl)s2)nc2ccccn12, the “activation” value is reported as 0.026%. O=C1c2ccccc2C(=O)N1c1cccc(=O)[nH]1 was tested, and the “activation” value was 3.56%. With O=C1c2ccccc2C(=O)N1c1ccccn1 the “activation” value was -0.663%. With Cc1ccccc1NS(=O)(=O)c1ccc2c(c1)CCC(=O)N2 the Potency was 6510 nM (active). Cc1cccc(OC2=NS(=O)(=O)c3ccccc32)c1 was tested, and the “activation” value was 2.22%. In the case of COc1ccc(OC2=NS(=O)(=O)c3ccccc32)cc1, the “activation” value is reported as 1.11%. For Cc1ccc(NS(=O)(=O)c2ccc3c(c2)oc(=O)n3C)cc1C, the “activation” value was 23.2%. In the case of COc1ccc(Nc2c(-c3ccc(C)o3)nc3ccccn23)cc1, the “activation” value is reported as -5.07%. O=C1c2ccccc2C(=O)N1c1cccc2cccnc12 was tested, and the “activation” value was 1.58%. In the case of Cc1ccc(NS(=O)(=O)c2cc3c(cc2C)NC(=O)CO3)cc1C, the Potency is reported as 1030 nM (active). For O=C1CCc2cc(S(=O)(=O)Nc3ccccc3Cl)ccc2N1, the “activation” value was 16.6%. For Cc1ccc(NS(=O)(=O)c2cc3c(cc2F)NC(=O)CC3)cc1C, the Potency was 2590 nM (active). Cc1ccc(NS(=O)(=O)c2cc3c(cc2N2CCCCC2)NC(=O)CC3)cc1C was tested, and the “activation” value was 7.97%. With Cc1ccc(NS(=O)(=O)c2ccc3c(c2)CCC(=O)N3)cc1 the Potency was 5170 nM (active). CC(=O)N1c2ccc(S(=O)(=O)Nc3ccc(C)c(C)c3)cc2CC1C (stereo not given) was tested, and the “activation” value was 18.2%. For Cc1ccc(-c2nc3ccc(Cl)cn3c2Nc2ccccc2)o1, the “activation” value was -2.32%. O=C1CCc2cc(S(=O)(=O)Nc3ccc(-c4ccccc4)cc3)ccc2N1 was tested, and the “activation” value was 6.56%. COc1cccc(N2C(=O)c3ccccc3C2=O)n1 was tested, and the “activation” value was 5.33%. In the case of O=C1c2ccccc2C(=O)N1c1ccc(Cl)cc1, the “activation” value is reported as 16.4%. For Cc1ccc(NS(=O)(=O)c2cccc(C(=O)O)c2)cc1C, the “activation” value was 14.2%. In the case of Cc1ccc(NS(=O)(=O)c2cc3c(cc2-c2cn[nH]c2)NC(=O)CO3)cc1C, the “activation” value is reported as 2.03%. Cc1ccc(NS(=O)(=O)c2cc3c(cc2/C=C/c2ccccc2)NC(=O)CO3)cc1C was tested, and the “activation” value was -4.81%. O=C1c2ccccc2C(=O)N1c1cnc2ccccc2c1 was tested, and the “activation” value was 21.2%. Cc1ccc2nc(-c3ccc(C)o3)c(NC3CCCC3)n2c1 was tested, and the “activation” value was -15.3%. For O=C1c2ccccc2C(=O)N1c1cncc2ccccc12, the “activation” value was -5.39%. For Cc1cc2c(s1)c1cnn(Cc3c(Cl)ccc(C)c3F)c(=O)c1n2C, the Potency was 562 nM (active). With O=C1c2ccccc2C(=O)N1c1cc(=O)c2ccccc2[nH]1 the “activation” value was 8.9%. In the case of Cc1ccc2nc(-c3ccncc3)c(Nc3ccccc3)n2c1, the “activation” value is reported as -2.52%. With CN(C)c1cccc(S(=O)(=O)N2CCN(S(=O)(=O)c3ccc4c(c3)OCCO4)CC2)c1 the “activation” value was 2.94%. With Cc1ccc(NS(=O)(=O)c2ccc3c(c2)CCCC(=O)N3)cc1C the “activation” value was 25.4%. O=C1CCc2cc(S(=O)(=O)Nc3ccccn3)ccc2N1 was tested, and the “activation” value was -3.58%.
